# Screening results (PubChem BioAssay)
# USP2a block: blocks human ubiquitin-specific protease USP2a. O75604. Potency, µM (highest dose often 38.3 µM), inactives show at the top dose activity change, negative = inhibition, usual class: inhibitors. USP2 core, Ub-CHOP2 coupled fluorogenic reporter, 485/531. actives 0.01% (n = 330,000);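 also: plate controls were DMSO wells for no effect and full inhibition by NEM control for full effect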
#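 USP2 core (10nM final) preincubated 30min RT with compound in 20mM Tris-HCl pH 8.0, 2mM CaCl2, 2mM beta-mercaptoethanol, 0.05% CHAPS; 25nM Ub-CHOP2 plus 25nM reporter substrate added, fluorescence (Ex485/Em531) read after 60min.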
# Eya2 phos inh: Eya2 (human) phosphatase inhibition. O00167. actives 0.006% (n = 330,000). Potency, µM (top dose mostly 76.9 µM), without a hit: at the highest dose activity, negative = inhibition, actives largely listed as inhibitors. recombinant Eya2, OMFP fluorescence dephosphorylation (OMFP is methylfluorescein phosphate); also: % is scaled to controls: 0 for no effect and ±100 for the full control effect
# Target sequence (O00167 whole entry, looked up): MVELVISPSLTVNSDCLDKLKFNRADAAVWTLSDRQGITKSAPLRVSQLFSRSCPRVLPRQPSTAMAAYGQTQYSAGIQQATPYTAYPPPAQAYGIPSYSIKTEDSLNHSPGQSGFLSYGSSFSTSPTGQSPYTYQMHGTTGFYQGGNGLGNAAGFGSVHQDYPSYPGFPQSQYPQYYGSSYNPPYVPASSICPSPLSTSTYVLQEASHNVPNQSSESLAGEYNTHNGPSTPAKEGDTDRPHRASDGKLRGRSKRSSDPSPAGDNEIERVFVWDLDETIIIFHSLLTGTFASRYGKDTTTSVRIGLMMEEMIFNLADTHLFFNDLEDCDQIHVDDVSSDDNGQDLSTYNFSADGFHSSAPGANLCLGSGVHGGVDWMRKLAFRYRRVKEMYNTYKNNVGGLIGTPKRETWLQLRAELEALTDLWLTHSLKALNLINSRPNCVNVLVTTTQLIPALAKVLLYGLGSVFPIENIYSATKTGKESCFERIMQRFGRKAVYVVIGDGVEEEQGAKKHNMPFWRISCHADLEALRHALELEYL
#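 Eya2 (0.2 uM) preincubated 10 min at ambient with compound, then OMFP substrate added at 50 uM; 10 min reaction in 50 mM HEPES pH 7.5, 50 mM NaCl, 5 uM MgCl2, 0.05% BSA, 1 mM DTT. Fluorescence read at Ex 485/Em 525 nm.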
# Integrin act MD: activators of alpha7 integrin expression for muscular dystrophy | alpha7betagal myoblasts, beta-gal FDG fluorescence, 48 h | Potency, µM (series often up to 38.3 µM), for inactives: at the highest dose activation, usual class: activators | actives 0.064% (n = 350,000) | AID 624291;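 also: 100% = response of the positive control SU9516; nearly all actives have a fitted effect of over 60% in size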
#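 Alpha7betagal+/- myoblasts (passage 13) were plated 16-24 hr, then exposed to compounds (1:260 dilution of DMSO stock) for 48 hours at 37C. After MPER lysis, β-galactosidase reporter activity was read as FDG fluorescence (ex 480/em 540) after 30 minutes.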
# Mm-Cpn inhibitor: inhibitors of Methanococcus maripaludis chaperonin TRiC (MmCpn); AID 504842; Potency, µM (top dose mostly 76.9 µM), for the others: at the highest dose activity, negative = inhibition, most hits filed as inhibitors; actives 0.031% (n = 330,000); purified Mm-Cpn ATPase, ADP Transcreener TR-FRET; also: % is scaled to controls: 0 for no effect and ±100 for the full control effect; nearly all actives have a fitted effect of over 80% in size
#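 TR-FRET (320 nm excitation; 590 and 665 nm emission) reports ADP made from 10 uM ATP by 25 nM enzyme; compounds were preincubated 10 min, reaction run 30 min, both at 37°C.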
# p53 reactivator: restores transcriptional activity of mutant p53. Potency, µM (doses to about 92.2 µM), without a hit: at the highest dose activity change, positive = activation, usual class: activators. H1299 p53-A138V BP100-luciferase reporter, luminescence, 24 h. actives 0.063% (n = 320,000); also: % of control where 0% means no effect; nearly all actives have a fitted effect of over 45% in size
#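 H1299 (p53-null), stable ts p53-A138V + BP100-Luc; 1000 cells/well, Opti-MEM/10% FBS; cpd 4 pt, 1:5; 24 h, 37 deg C, 5% CO2; detection reagent 10 min RT; luminescence.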
# ClpP mod: qHTS Assay for Activators of ClpP; ATP-dependent Clp protease proteolytic subunit (Bacillus subtilis (strain 168)), P80244; purified B. subtilis ClpP, FRET peptide cleavage, 20 min; Potency, µM (titrated, usually from 57.5 µM), inactives show top-dose activity change, negative = active; actives 1.9% (n = 340,000); AID 651965, 2013; active = well fitted falling curve with a large enough effect; inconclusive = small, poorly fitted or top-dose-only effect; inactive = no such curve, though single readings can be large or run the other way; also: the source files actives as falling curves though it sought activators and does not explain the sign; nearly all actives have a fitted effect of over 65% in size
# Target sequence (P80244 whole entry, looked up): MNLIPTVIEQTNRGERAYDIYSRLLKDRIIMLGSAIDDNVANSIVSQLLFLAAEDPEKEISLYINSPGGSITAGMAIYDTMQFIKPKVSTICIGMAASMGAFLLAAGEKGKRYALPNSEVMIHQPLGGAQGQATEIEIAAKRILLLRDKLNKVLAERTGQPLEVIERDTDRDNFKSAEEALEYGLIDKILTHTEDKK
#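 Buffer: 100 mM Tris/HCl pH8, 100 mM KCl, 0.05% low protease BSA, 2.5% glycerol, 0.01% Tween-20. ClpP 10 microg/mL final; 20 min RT; delta FRET normalized to ADEP and DMSO controls.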
# * hit, by the source's call; ? = inconclusive; · = no result shown. This is one part of a sample in which hits are shown more often than they occur. Unless noted, calls follow the shape of the dose curve; as a rule, active = well fitted curve in the direction sought with a large enough effect; inconclusive = small, poorly fitted or top-dose-only effect, or another doubt; inactive = no such curve, though single readings can be large; an effect the other way counts as inactive or inconclusive. Potency is read from the fitted curve at half-maximal effect.
SMILES,USP2a block,Eya2 phos inh,Integrin act MD,Mm-Cpn inhibitor,p53 reactivator,ClpP mod
Cc1nc2cc(-c3cccs3)[nH]n2c(=O)c1C,·,·,-4%,·,·,14µM*
Fc1ccc(Nc2nc(SCc3ccc(Cl)cc3)nc3ccccc23)cc1,·,·,·,·,·,35µM*
Cc1ccc(C(=O)Nc2cc(Cl)ccc2N2CCCCC2)s1,5%,-11%,-4%,1%,2%,?
COc1c(C)oc2cc(O)ccc2c1=O,3%,5%,9%,-7%,-4%,18µM*
COc1ccccc1-c1sc2cc3c(cc2c1-c1ccc2c(c1)OCO2)OCO3,-1%,-3%,23%,18µM*,?,4%
CC1CCN(c2nc(-c3cccnc3)nc3scc(-c4ccccc4)c23)CC1,4%,-14%,-1%,-1%,-10%,?
Cc1ccc(CCNC(=O)c2cc3n(n2)CCCN(Cc2ccc(C)cc2)C3=O)cc1,·,·,·,·,·,-3%
CN(C)c1oc(-c2ccccc2Cl)nc1P(=O)(c1ccccc1)c1ccccc1,-7%,-4%,-28%,-2%,-6%,20µM*
COc1cc(CN(C(=O)COc2ccccc2Cl)c2ccccn2)cc(OC)c1OC,·,·,·,·,·,1%
CS(=O)(=O)c1ccc(C(=O)OCC(=O)N2CCc3ccccc32)cc1[N+](=O)[O-],·,·,·,·,·,-3%
CC(=O)N1N=C(c2ccc3ccccc3c2)OC1(C)C,0%,-5%,5%,-3%,14%,14%
CCc1ccc(NC(=O)CSc2nc3cc(C(=O)OC)ccc3c(=O)n2Cc2ccco2)cc1,-3%,?,-23%,0%,0%,-4%
COc1ccc(OC)c(-n2c(C)ccc2-c2ccc(S(C)(=O)=O)cc2)c1,1%,-10%,1%,-2%,2%,28µM*
Cc1ccc(Cl)cc1N1CCN(C(=O)CSc2cc(=O)n(C)c3ccccc23)CC1,·,·,·,·,·,-27%
COC(=O)C1=C(C(=O)OC)N2C=CC=CC2(C)C(C(=O)OC)=C1C(=O)OC (centres undefined),-2%,-4%,-22%,1%,-7%,2.8µM*
Cc1cc(OCC(=O)NNC(=O)c2ccncc2)ccc1C(C)C,3%,-26%,-2%,3%,7%,4µM*
O=C(CSc1nc(-c2ccccc2)cc(C(F)(F)F)n1)NCc1cccs1,1%,-8%,0%,-1%,-10%,3%
CN(C)c1ccc(/C=N/NC(=S)NCc2ccccc2)cc1,0%,1%,2%,-5%,20%,18µM*
COc1ccc2c(=O)c(-c3ccc(OC)c(OC)c3)coc2c1,-2%,0%,20%,·,5%,3%
CCOc1ccccc1NC(=O)c1cnn2c(C(F)F)cc(-c3ccccc3)nc12,·,·,·,·,·,5%
CC1(C)CC(=O)c2cc(OCC(=O)NCCN3CCOCC3)ccc2O1,3%,-13%,-1%,-2%,3%,?
Cc1c(O)ccc2c1OC(C)(C)CC2,·,·,·,·,·,-8%
CCc1ccc(NC(=O)Cn2c(SCc3ccc(C)cc3)nc3ccncc32)cc1,·,·,·,·,·,-10%
COc1cccc(NC(=O)C(OC(=O)/C=C/c2ccc3c(c2)OCO3)c2ccccc2)c1 (centres undefined),1%,-7%,2%,-17%,2%,32µM*
Cc1ccc(NCc2nnc(SCC(=O)Nc3nnc(C)s3)n2C)cc1,3%,-4%,10µM*,2%,2%,0%
SMILES,USP2a block,Eya2 phos inh,Integrin act MD,Mm-Cpn inhibitor,p53 reactivator,ClpP mod
CC(C)(C)c1cc(NCCCn2ccnc2)n2ncc(-c3ccccc3)c2n1,-3%,-13%,-63%,1%,11%,·
COc1ccc(-c2nc(CCNC(=O)c3ccccc3)cs2)cc1OC,·,·,·,·,·,25µM*
CCCN1CCC(=NNc2ccc(S(N)(=O)=O)cc2[N+](=O)[O-])CC1,0%,4%,10%,-4%,4%,14µM*
N#Cc1ccccc1NC(=O)Nc1cccc(Cl)c1,·,·,-6%,·,·,28µM*
Cc1ccc(NC(=O)c2c(C)oc3ccc(O)c(CN4CCN(Cc5ccccc5)CC4)c23)cc1,·,·,·,·,·,-8%
CCOC(=O)c1c(NC(=O)c2nn(CC)cc2Br)sc2c1CCCCC2,-2%,-25%,-35%,0%,7%,28µM*
CCCN1CNc2c(c(=O)[nH]c(=S)n2CCc2ccc(OCC)c(OCC)c2)C1,·,·,·,·,·,-2%
COc1ccc2[nH]c(=O)c(C(c3nnnn3C3CCCCC3)N3CCN(C)CC3)cc2c1 (centres undefined),-3%,6%,-6%,-1%,-7%,32µM*
CC(C)(C)C(=O)Nc1cccc(-c2nc3ccccc3[nH]2)c1,2%,8%,5%,-5%,7%,?
Cc1nc2ccccc2nc1-c1csc(-c2ccccc2)n1,·,·,·,·,·,-27%
Cc1ccc(N(Cc2cc3ccc(C)cc3[nH]c2=O)S(=O)(=O)c2ccccc2)c(C)c1,0%,8%,31%,0%,-2%,1%
O=c1cc(CN2CCN(c3ccccc3F)CC2)c2c(ccc3ccccc32)o1,·,·,·,·,·,28µM*
COCCNC(=O)c1c(N)n(-c2cccc(C)c2)c2nc3ccccc3nc12,-21%,-11%,11%,-4%,1%,-16%
Cc1cccc(CN2CCN(C(=O)c3cccc4ccccc34)CC2)c1,3%,-7%,-13%,0%,-1%,32µM*
CCCCCCCCCC[n+]1ccc(/C=C/c2ccc(N(C)C)cc2)c2ccccc21,·,·,·,·,·,-3%
CCC1OC2(C)OC(=N)C1(C#N)C(C#N)(C#N)C2c1ccccc1 (centres undefined),3%,5%,-1%,-6%,-4%,22µM*
O=C(NCc1ccccc1)c1ccc(-c2ccc(F)cc2)o1,-1%,-8%,-4%,2%,8%,28µM*
Cc1ccc(NC(=O)CSCC(=O)Nc2nnc(C)s2)cc1,1%,-1%,29%,1%,-2%,28µM*
Cc1onc(-c2ccccc2)c1C(=O)Nc1nnc(-c2ccncc2)s1,7%,-1%,29%,0%,5%,32µM*
O=C1[C@H](Cc2ccccc2)NC/C=C\C[C@@H](c2ccco2)N1Cc1ccccc1,·,·,·,·,·,2%
Cc1ccc2nc(SCC(=O)NCCc3ccccc3)nc(=O)n2c1,-2%,1%,-3%,-2%,5%,28µM*
CCc1ccc(CNC(=O)C2CCN(C(=O)c3ccc(-n4ccc5ccccc54)s3)CC2)cc1,·,·,·,·,·,35µM*
